Reference: PubChem BioAssay (NCI)
About 83,000 compounds went through this panel and 20% of them were active in at least one assay; those are over-represented in the sample as a whole.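 How to read the values: 0–100, growth inhibition (40 = 60% inhibited); 0, no net growth; -100 to 0, cell death (-40 = 40% of starting cells died; -100 = all dead).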 Activity calls are given as the source filed them. How the source made its calls: active means growth percent below 10; inactive means the rest.

How the values were obtained:
Experiment in all cases: NCI-60 one-dose screen, 48 h (100 = growth as untreated, 0 = no growth, -100 = all killed)
Settings in all cases: 10 µM
SR leukemia = test system: SR leukemia
RPMI-8226 leukemia = test system: RPMI-8226 leukemia
OVCAR-8 ovarian = test system: OVCAR-8 ovarian
OVCAR-5 ovarian = test system: OVCAR-5 ovarian
OVCAR-4 ovarian = test system: OVCAR-4 ovarian
SK-OV-3 ovarian = test system: SK-OV-3 ovarian
IGROV1 ovarian = test system: IGROV1 ovarian
OVCAR-3 ovarian = test system: OVCAR-3 ovarian
HS 578T breast = test system: HS 578T breast
NCI/ADR-RES ovarian = test system: NCI/ADR-RES ovarian
T-47D breast = test system: T-47D breast
BT-549 breast = test system: BT-549 breast
MDA-MB-435 melanoma = test system: MDA-MB-435 melanoma
SW-620 colon = test system: SW-620 colon
MCF7 breast = test system: MCF7 breast
HCT-116 colon = test system: HCT-116 colon
HCC-2998 colon = test system: HCC-2998 colon
KM12 colon = test system: KM12 colon
MDA-MB-468 breast = test system: MDA-MB-468 breast

Measured: growth

O=C(CNc1nc(-c2ccccc2)cs1)Nc1cccc(Cl)c1
active: SR leukemia -15% | T-47D breast 7.64%
inactive: RPMI-8226 leukemia 26% | OVCAR-8 ovarian 32.1% | OVCAR-5 ovarian 40.9% | OVCAR-4 ovarian 32.5% | SK-OV-3 ovarian 37.7% | IGROV1 ovarian 29.4% | OVCAR-3 ovarian 32.2% | HS 578T breast 32.4% | NCI/ADR-RES ovarian 19.5% | BT-549 breast 25.8% | MDA-MB-435 melanoma 42.1% | SW-620 colon 35.9% | MCF7 breast 21.8% | HCT-116 colon 27.6% | HCC-2998 colon 33.2% | KM12 colon 23.6% | MDA-MB-468 breast 10.7%

CCOC(=O)CNC(=O)CN(Cc1ccccc1)C(=O)[C@@]1(C)CCC[C@]2(C)[C@H]3CC4C(C(C)C)=C[C@]3(CC[C@H]21)[C@@H]1C(=O)CCC(=O)[C@H]41
inactive: RPMI-8226 leukemia 19.8% | OVCAR-8 ovarian 58.3% | OVCAR-5 ovarian 97.8% | OVCAR-4 ovarian 49.4% | SK-OV-3 ovarian 96.6% | IGROV1 ovarian 18.2% | OVCAR-3 ovarian 61.1% | HS 578T breast 52.6% | NCI/ADR-RES ovarian 47.9% | T-47D breast 52.2% | BT-549 breast 67.8% | MDA-MB-435 melanoma 70.6% | SW-620 colon 49.8% | MCF7 breast 13.1% | HCT-116 colon 36.5% | HCC-2998 colon 37.8% | KM12 colon 77.7%
active: SR leukemia 8.03% | MDA-MB-468 breast 3.12%

COc1ccc(/C=N/N=C(\C)c2ccc3c(c2)Nc2ccccc2S3)cc1O
active: MDA-MB-468 breast 0.0526%
inactive: SR leukemia 32.6% | RPMI-8226 leukemia 28.3% | OVCAR-8 ovarian 62.8% | OVCAR-5 ovarian 71.4% | OVCAR-4 ovarian 41.7% | SK-OV-3 ovarian 87.3% | IGROV1 ovarian 70.1% | OVCAR-3 ovarian 72.8% | HS 578T breast 73.7% | NCI/ADR-RES ovarian 34.8% | T-47D breast 21.5% | BT-549 breast 40.1% | MDA-MB-435 melanoma 34.7% | SW-620 colon 68.5% | MCF7 breast 11.9% | HCT-116 colon 38.7% | HCC-2998 colon 51.2% | KM12 colon 39.2%

CN(C(=O)c1ccc(C(C)(C)C)cc1)c1sc2c(c1C#N)CCC(=O)C2
active: RPMI-8226 leukemia 9.38% | OVCAR-8 ovarian 5.3% | OVCAR-5 ovarian 8.47% | OVCAR-4 ovarian 1.97% | IGROV1 ovarian -34.4% | OVCAR-3 ovarian -69.7% | NCI/ADR-RES ovarian -35.1% | T-47D breast -40.3% | BT-549 breast -27.7% | SW-620 colon -42.3% | HCT-116 colon -9.14% | HCC-2998 colon -4.22% | KM12 colon -6.74% | MDA-MB-468 breast -41.4%
inactive: SR leukemia 13.7% | SK-OV-3 ovarian 101% | HS 578T breast 11.8% | MDA-MB-435 melanoma 14.7% | MCF7 breast 25.7%

CC(C)c1ccc(C(=O)Nc2sc3c(c2C(N)=O)CCC(=O)C3=O)cc1
inactive: SR leukemia 72.8% | RPMI-8226 leukemia 85% | OVCAR-8 ovarian 94.2% | OVCAR-5 ovarian 114% | OVCAR-4 ovarian 91.5% | SK-OV-3 ovarian 89.4% | IGROV1 ovarian 72.4% | OVCAR-3 ovarian 87% | HS 578T breast 93.7% | NCI/ADR-RES ovarian 97.4% | T-47D breast 80.3% | BT-549 breast 107% | MDA-MB-435 melanoma 91.4% | SW-620 colon 105% | MCF7 breast 79.3% | HCT-116 colon 91.9% | HCC-2998 colon 119% | KM12 colon 98.6% | MDA-MB-468 breast 94.8%

C=C1CCC2C3(C)COC(c4c(F)cccc4F)OC3CCC2(C)C1CC(O)C1=CCOC1=O (stereo not drawn)
active: OVCAR-8 ovarian 7.07% | BT-549 breast -9.18% | SW-620 colon 3.41% | HCT-116 colon -31.2%
inactive: SR leukemia 32.8% | RPMI-8226 leukemia 12.6% | OVCAR-5 ovarian 82.9% | OVCAR-4 ovarian 60.2% | SK-OV-3 ovarian 100% | IGROV1 ovarian 59.3% | OVCAR-3 ovarian 38.2% | HS 578T breast 76.1% | NCI/ADR-RES ovarian 11.6% | T-47D breast 47.6% | MDA-MB-435 melanoma 40% | MCF7 breast 19% | HCC-2998 colon 52.1% | KM12 colon 54.3% | MDA-MB-468 breast 66.1%

Cc1ccc(F)cc1N/C=c1\s/c(=C(\C#N)C(=O)Nc2ccccc2)n(-c2ccccc2)c1=O
active: OVCAR-4 ovarian -26.9%
inactive: SR leukemia 75.4% | RPMI-8226 leukemia 84.9% | OVCAR-8 ovarian 53.9% | OVCAR-5 ovarian 72.5% | SK-OV-3 ovarian 78.1% | IGROV1 ovarian 61.5% | OVCAR-3 ovarian 99% | HS 578T breast 37% | NCI/ADR-RES ovarian 42.6% | T-47D breast 76.7% | BT-549 breast 99.7% | MDA-MB-435 melanoma 98.5% | SW-620 colon 105% | MCF7 breast 38.8% | HCT-116 colon 42% | HCC-2998 colon 92.1% | KM12 colon 84.8% | MDA-MB-468 breast 53%

O=C1c2ccccc2C(=O)c2c1c(C(=O)c1ccc(Cl)cc1)n1c2ccc2c3ccccc3ccc21
inactive: SR leukemia 104% | RPMI-8226 leukemia 101% | OVCAR-8 ovarian 103% | OVCAR-5 ovarian 115% | OVCAR-4 ovarian 107% | SK-OV-3 ovarian 95% | IGROV1 ovarian 105% | OVCAR-3 ovarian 109% | HS 578T breast 93.2% | NCI/ADR-RES ovarian 103% | T-47D breast 104% | BT-549 breast 119% | MDA-MB-435 melanoma 114% | SW-620 colon 101% | MCF7 breast 93% | HCT-116 colon 104% | HCC-2998 colon 116% | KM12 colon 103% | MDA-MB-468 breast 112%

CCNCCCn1c2c(c3cc(OC)c(OC)cc3c1=O)C(=O)c1cc3c(nc1-2)OCO3
active: SR leukemia -7.45% | RPMI-8226 leukemia -34.7% | OVCAR-8 ovarian -64.5% | OVCAR-5 ovarian -88.7% | OVCAR-3 ovarian -90.1% | NCI/ADR-RES ovarian -30.8% | MDA-MB-435 melanoma -83.1% | MCF7 breast -88.9% | HCT-116 colon -70.2% | MDA-MB-468 breast -36.2%
inactive: OVCAR-4 ovarian 57.9% | SK-OV-3 ovarian 35.4% | IGROV1 ovarian 18.4% | HS 578T breast 97.4% | T-47D breast 31.6% | BT-549 breast 36.2% | SW-620 colon 38.7% | HCC-2998 colon 20% | KM12 colon 33.7%

CCCSc1nc(NC2CC2)c(C#N)c(-c2ccc(OC)cc2)n1
inactive: SR leukemia 98.4% | RPMI-8226 leukemia 96.6% | OVCAR-8 ovarian 69.2% | OVCAR-5 ovarian 105% | OVCAR-4 ovarian 84.5% | SK-OV-3 ovarian 115% | IGROV1 ovarian 108% | OVCAR-3 ovarian 93.5% | HS 578T breast 105% | NCI/ADR-RES ovarian 68.7% | T-47D breast 88.8% | BT-549 breast 88.1% | MDA-MB-435 melanoma 106% | SW-620 colon 105% | MCF7 breast 103% | HCT-116 colon 74.1% | HCC-2998 colon 115% | KM12 colon 107% | MDA-MB-468 breast 139%

Cn1cc(/C=N/Nc2ccnc3cc(Cl)ccc23)c2ccccc21
active: SR leukemia -25% | RPMI-8226 leukemia -41.4% | OVCAR-8 ovarian -52.7% | OVCAR-5 ovarian -90.5% | OVCAR-4 ovarian -76.4% | SK-OV-3 ovarian -71.2% | IGROV1 ovarian -72.3% | OVCAR-3 ovarian -89.8% | HS 578T breast -63.7% | NCI/ADR-RES ovarian -79.8% | T-47D breast -60.9% | BT-549 breast -64.6% | MDA-MB-435 melanoma -83.5% | SW-620 colon -62.8% | MCF7 breast -78.4% | HCT-116 colon -46.5% | HCC-2998 colon -87.8% | KM12 colon -94.3% | MDA-MB-468 breast -83.5%

N#Cc1ccc(-c2nn(-c3ccc(C(=O)O)cc3)cc2CNc2ccc(Cl)cc2)cc1
inactive: SR leukemia 82.8% | RPMI-8226 leukemia 66.4% | OVCAR-8 ovarian 74.4% | OVCAR-5 ovarian 111% | OVCAR-4 ovarian 85.2% | SK-OV-3 ovarian 123% | IGROV1 ovarian 91.5% | OVCAR-3 ovarian 70.3% | HS 578T breast 88.6% | NCI/ADR-RES ovarian 67.7% | T-47D breast 74.3% | BT-549 breast 62.6% | MDA-MB-435 melanoma 89.7% | SW-620 colon 87.2% | MCF7 breast 70.8% | HCT-116 colon 53.8% | HCC-2998 colon 89.4% | KM12 colon 67% | MDA-MB-468 breast 116%

COc1ccc(-c2nc(Nc3ccccc3S(N)(=O)=O)c3ccccc3n2)cc1
inactive: SR leukemia 23% | RPMI-8226 leukemia 14.9% | OVCAR-5 ovarian 48% | OVCAR-4 ovarian 32.7% | SK-OV-3 ovarian 95.3% | IGROV1 ovarian 43.4% | HS 578T breast 42.8% | NCI/ADR-RES ovarian 18% | T-47D breast 35.7% | BT-549 breast 85.8% | HCC-2998 colon 12%
active: OVCAR-8 ovarian -27% | OVCAR-3 ovarian -20.6% | SW-620 colon 8.47% | MCF7 breast 9.02% | HCT-116 colon -42.9% | KM12 colon 6.25% | MDA-MB-468 breast -13.4%

COc1ccc(-c2cc(-c3cc(C(=O)c4ccc(Br)cc4)n4ccc(C)cc34)nc(N)c2C#N)cc1
inactive: SR leukemia 79.1% | RPMI-8226 leukemia 86.8% | OVCAR-8 ovarian 66.3% | OVCAR-5 ovarian 91.8% | OVCAR-4 ovarian 86.1% | SK-OV-3 ovarian 105% | IGROV1 ovarian 90% | OVCAR-3 ovarian 108% | HS 578T breast 90.8% | NCI/ADR-RES ovarian 82.6% | T-47D breast 82.8% | BT-549 breast 104% | MDA-MB-435 melanoma 92.7% | SW-620 colon 92.3% | MCF7 breast 79.1% | HCT-116 colon 73.8% | HCC-2998 colon 103% | KM12 colon 82.1% | MDA-MB-468 breast 24.3%

COc1cccc(/C=N/NC(=O)c2ccc3nc(-c4ccc(Cl)cc4)[nH]c3c2)c1O
active: SR leukemia -36.8% | RPMI-8226 leukemia -50.5% | OVCAR-8 ovarian -84.6% | OVCAR-5 ovarian -63% | OVCAR-4 ovarian -36.3% | SK-OV-3 ovarian -84.6% | IGROV1 ovarian -77.2% | OVCAR-3 ovarian -87.4% | HS 578T breast -54.7% | T-47D breast -33.2% | BT-549 breast -96.7% | MDA-MB-435 melanoma -89.3% | SW-620 colon -77.1% | MCF7 breast -78.5% | HCT-116 colon -90.3% | HCC-2998 colon -98% | KM12 colon -85.2% | MDA-MB-468 breast -96.1%
inactive: NCI/ADR-RES ovarian 50.7%

Cc1cc(=O)oc2cc(OCCCCOc3ccc(/C=C/C(=O)Nc4cccc(Cl)c4)cc3)ccc12
active: OVCAR-4 ovarian -30.5% | MDA-MB-468 breast 3.36%
inactive: SR leukemia 55.1% | RPMI-8226 leukemia 57.8% | OVCAR-8 ovarian 49.7% | OVCAR-5 ovarian 82.1% | SK-OV-3 ovarian 119% | IGROV1 ovarian 103% | OVCAR-3 ovarian 27.6% | HS 578T breast 29.5% | NCI/ADR-RES ovarian 45.7% | T-47D breast 24.5% | BT-549 breast 41% | MDA-MB-435 melanoma 64.2% | SW-620 colon 61.9% | MCF7 breast 50.8% | HCT-116 colon 79.7% | HCC-2998 colon 94.2% | KM12 colon 72.5%
